About 250 (12%) of roughly 2,000 compounds were called active. Shown is part of a subset that was picked to be rich in actives. Values without a mark were called inactive. No stated cut-off is given here; in the data, active means hERG blockade below about -20% or above about 20%; inactive means in between.

The target of the assay is Voltage-gated inwardly rectifying potassium channel KCNH2 (Homo sapiens) (UniProt Q12809). Briefly: modulators of KCNH2 ion channel function, cellular (AID 376).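 Further: 0% = buffer alone and 100% = reference blocker.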 The following applies: hERG-expressing cells, channel activity single-concentration screen; concentration not given here.
Sequence of Voltage-gated inwardly rectifying potassium channel KCNH2 (Homo sapiens) (Q12809 whole entry, looked up): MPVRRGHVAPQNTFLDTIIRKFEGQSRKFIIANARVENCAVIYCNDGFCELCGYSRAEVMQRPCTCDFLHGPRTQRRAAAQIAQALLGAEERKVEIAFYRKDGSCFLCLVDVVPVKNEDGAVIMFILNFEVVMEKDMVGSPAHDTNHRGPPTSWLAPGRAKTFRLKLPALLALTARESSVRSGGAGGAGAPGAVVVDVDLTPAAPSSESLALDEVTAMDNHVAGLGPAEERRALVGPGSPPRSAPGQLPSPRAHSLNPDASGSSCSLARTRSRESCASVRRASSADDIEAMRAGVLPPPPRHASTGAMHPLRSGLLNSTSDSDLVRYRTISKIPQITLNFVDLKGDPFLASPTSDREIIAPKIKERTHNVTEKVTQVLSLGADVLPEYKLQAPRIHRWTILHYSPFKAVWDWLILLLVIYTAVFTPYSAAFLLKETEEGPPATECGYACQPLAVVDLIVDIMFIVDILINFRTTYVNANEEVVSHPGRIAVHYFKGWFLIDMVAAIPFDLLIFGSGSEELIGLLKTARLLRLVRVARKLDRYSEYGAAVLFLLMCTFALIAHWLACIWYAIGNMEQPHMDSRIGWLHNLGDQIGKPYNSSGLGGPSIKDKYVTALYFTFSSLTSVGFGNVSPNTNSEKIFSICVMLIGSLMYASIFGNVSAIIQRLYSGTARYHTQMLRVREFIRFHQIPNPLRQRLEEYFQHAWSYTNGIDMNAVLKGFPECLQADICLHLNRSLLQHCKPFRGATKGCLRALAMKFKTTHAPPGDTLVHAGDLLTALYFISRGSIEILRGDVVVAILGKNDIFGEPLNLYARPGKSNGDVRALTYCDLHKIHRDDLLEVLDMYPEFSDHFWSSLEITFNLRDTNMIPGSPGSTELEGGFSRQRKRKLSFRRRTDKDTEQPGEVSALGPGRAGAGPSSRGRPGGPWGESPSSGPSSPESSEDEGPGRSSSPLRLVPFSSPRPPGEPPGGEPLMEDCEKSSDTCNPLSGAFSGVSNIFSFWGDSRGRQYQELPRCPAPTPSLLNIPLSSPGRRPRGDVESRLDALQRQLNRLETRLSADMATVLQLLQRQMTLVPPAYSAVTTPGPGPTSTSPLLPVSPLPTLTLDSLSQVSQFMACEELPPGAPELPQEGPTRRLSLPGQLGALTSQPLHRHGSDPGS
As to `O=S(=O)(c1cccc(C(F)(F)F)c1)N1c2ccccc2-n2cccc2C1c1cccnc1` (stereo not given), the hERG blockade is 18%. Then `N=C(N)SCc1cccc2c(=O)cc(-c3ccccc3)oc12`, with 44.3% (active).

`CN1CCN(CC(=O)Nc2cccc3ccccc23)CC1`: the hERG blockade is 8.36%. As for `O=C(NN=Cc1ccc2c(c1)CCC2)c1ccccc1O`, the hERG blockade was 7.38%. In the case of `O=C(O)c1ccccc1-c1ccccc1C(=O)Nc1ccc2c(c1)Cc1cc(F)ccc1-2`, the hERG blockade was -4.28%.

Take `Cc1cc(Cl)nc2ccc(Cc3ccc4nc(Cl)cc(C)c4c3)cc12`: the hERG blockade is -16.7%. For the compound `C=CCSc1nc2c(N)ncnc2n1C1OC(CO)C(O)C1O` (stereo not given), the hERG blockade was -7.69%. In the case of `NC(=O)NC(=O)C1CCCCC1C(=O)O` (stereo not given) it was -24.9% (active); in that of `Cn1cnc([N+](=O)[O-])c1SCC(=O)O`, 2.91%; in that of `Cc1nc2ccccc2nc1N1CCCC1`, -18.7%. With `COc1ccc(CC2C(=O)NC(C)C(=O)N(C)C3Cc4ccc(cc4)Oc4cc(ccc4O)CC(C(=O)NC(C)C(=O)NC(C)C(=O)N2C)N(C)C3=O)cc1` (stereo not given), the hERG blockade was 4.92%.

Turning to `O=C(O)C(Cc1cn[nH]n1)=NO`, the hERG blockade was 7.89%. Then `CCCCNS(=O)(=O)c1n[nH]c(=O)[nH]c1=O`, with -14.2%; and `O=C(O)C=CC(=O)Nc1ccccn1`, with 5.5%. Take `CCC(Nc1ncnc2nc[nH]c12)C(=O)O` (stereo not given): the hERG blockade is -0.207%.

As for `COC1C=COC2(C)Oc3c(C)c(O)c4c(O)c(c(CN(C)C)c(O)c4c3C2=O)NC(=O)C(C)=CC=CC(C)C(O)C(C)C(O)C(C)C(OC(C)=O)C1C` (stereo not given), the hERG blockade is 16.3%. Turning to `NC(N)=NC1C(O)C(O)C(O)C(N=C(N)N)C1O` (stereo not given), the hERG blockade is -0.537%. Turning to `C[N+](C)(N)CCC[N+](C)(C)N`, the hERG blockade was -2.4%. Consider `O=S(=O)(O)c1ccc2c(N=Nc3cccc4ccccc34)c(O)c(S(=O)(=O)O)cc2c1`, for which the hERG blockade is 8.62%.

On to `CC(C)(C)C1CCC2(CC1)CCN(CCCN1CCOCC1)CC2`, for which the hERG blockade is 36.7% (active). Turning to `COc1ccc(NC(=S)Nc2ccccc2)cc1`, the hERG blockade is 3.26%. For `O=C(O)C(Cc1ccccc1-c1ccccc1)C(=O)O`, the hERG blockade is 19.4%. For `O=S(=O)(O)c1cc(O)c2c(N=Cc3ccccc3O)cc(S(=O)(=O)O)cc2c1`, the hERG blockade was -9.52%. In the case of `CN(C)CN1CSC(=S)N(CN(C)C)C1`, the hERG blockade was -7.7%. In the case of `Nc1nc(Sc2ccc([N+](=O)[O-])c3nonc23)c2[nH]cnc2n1` it was 23.5% (active); in that of `Cn1c(=O)c2[nH]c(N=NN3CCN(CCO)CC3)nc2n(C)c1=O`, 0.124%; in that of `NCCSCC(N)C(=O)O` (stereo not given), 1.01%.

As for `[Cu+2].[NH-]C(CC(=O)O)C(=O)O.[NH-]C(CC(=O)O)C(=O)O` (stereo not given), the hERG blockade was 16.8%. Then `Cc1cc(-c2cc(C)c(O)c(C(C)(C)C)c2)cc(C(C)(C)C)c1O`, with 0.0679%; and `O=C(O)C1C2C=CC(O2)C1C(=O)NCc1cccnc1` (stereo not given), with 5.66%; and `Clc1nc(NCCc2ccccc2)c2ncn(-c3ccccc3)c2n1`, with 34.7% (active). In the case of `Cc1cc(N2CCCCC2)nc2ccc(Cc3ccc4nc(N5CCCCC5)cc(C)c4c3)cc12` it was 81.4% (active); in that of `Oc1cc(O)c2c(c1)OC(c1ccc(O)c(O)c1)C(O)C2c1c(O)cc(O)c2c1OC(c1ccc(O)c(O)c1)C(O)C2` (stereo not given), 10.6%; in that of `Oc1ccc(Cl)cc1C=Nc1cnc2ccccc2c1`, 9.11%. In the case of `O=C(O)Cn1ccnc1[N+](=O)[O-]` it was -10.9%; in that of `COc1cccc(CSCC(=O)O)c1`, 3.08%. In the case of `CC(=O)C(C(c1ccccc1)N1CCOCC1)N1CCOCC1` (stereo not given), the hERG blockade was -3.85%.

For `O=[N+]([O-])c1cccc(C=NNc2ccc3ccccc3n2)c1O`, the hERG blockade is 26.8% (active). For the compound `O=C(O)CCSc1ncnc2nc[nH]c12`, the hERG blockade is 2.65%. Then `N#CNC(N)=Nc1ccc(Cl)cc1`, with -2.36%; and `Cc1ncc(CSc2ccccc2N)c(CO)c1O`, with -7.6%; and `OCCNC1c2cc(Cl)ccc2-c2c(Cl)cc(Cl)cc21` (stereo not given), with 46.9% (active). For `CC(=N[O-])C(C)=N[O-].CC(=N[O-])C(C)=N[O-].[CH2-]CCN1CCOCC1.[Co].c1ccncc1`, the hERG blockade is 17.9%.

For the compound `O=C(O)C(Cc1ccccc1)N1C(=O)c2ccccc2C1=O` (stereo not given), the hERG blockade was 13.1%.

As to `NC(Cc1cccnn1)C(=O)O` (stereo not given), the hERG blockade is 5.87%. In the case of `Cc1ccc(S(=O)(=O)NC(=O)OC23COCN2COC3)cc1` it was -18.8%; in that of `c1ccc2c(c1)C(=Nc1ccc(N=C3c4ccccc4-c4ccccc43)cc1)c1ccccc1-2`, 6.51%. For `CC(=O)OC1CCC2(C)C(=CCC3C2CCC2(C)C3CC3OC4(CCC(C)CN4)C(C)C32)C1` (stereo not given), the hERG blockade was -9.31%.

`C=C(C)CN(CC#N)CC(=C)C`: the hERG blockade is -3.17%. Turning to `COc1ccc(C(Nc2ncccn2)c2cc3c(cc2O)OCO3)cc1` (stereo not given), the hERG blockade was -20.2% (active).

`CN1CCN(CCCN)CC1`: the hERG blockade was -1.63%. In the case of `C[N+]1(C)CCOC(O)(c2ccccc2)C1` (stereo not given), the hERG blockade was 17.7%.

For the compound `N=C1C=CC(=C(c2ccc(N)cc2)c2ccc(N)cc2)C=C1`, the hERG blockade was 9.77%. Then `CCOP1(=O)OCC2OC(n3cnc4c(N)ncnc43)C(O)C2O1` (stereo not given), with 5.38%; and `O=C(c1nc2ccc([N+](=O)[O-])cc2[nH]c1=O)C(O)c1ccc2c(c1)OCO2` (stereo not given), with -14.1%. As for `N=C(c1ccc2ccccc2c1)c1ccccc1Cc1ccccc1`, the hERG blockade is 9.45%. Regarding `CCC(CS(=O)(=O)O)[N+](=O)[O-]` (stereo not given), the hERG blockade is 1.33%. Then `Cc1cc(Cc2cc(C)cc(C(C)(C)C)c2O)c(O)c(Cc2cc(C)cc(C(C)(C)C)c2O)c1`, with 15.5%; and `CC(=O)Nc1ccc2c(c1)C(=Cc1ccc([N+](C)(C)C)cc1)c1ccccc1-2`, with 24.7% (active). Regarding `CC(=O)C1(N=Nc2ccc(S(N)(=O)=O)cc2)CCOC1=O` (stereo not given), the hERG blockade is -10.6%. In the case of `CC(=O)NC(Cc1c[nH]c2ccccc12)C(=O)O` (stereo not given) it was 2.72%. Then `Cc1ccc2c(c1)NC(c1ccc(C(=O)O)cc1)c1cccn1-2` (stereo not given), with -13.1%; and `CCC1=C(CC2NCCc3ccccc32)CC2c3cc(OC)c(OC)cc3CCN2C1` (stereo not given), with 47.5% (active); and `O=C(Nc1cccc(Cl)c1)Nn1cnnc1`, with 10.3%.

As to `CN1CCCC1c1cccnc1.O=C(O)c1ccccc1O.O=C([OH2+])c1ccccc1O.O=C([OH2+])c1ccccc1O.O=C([OH2+])c1ccccc1O.[Mn+2]` (stereo not given), the hERG blockade is 15.5%. For `CC1(C(=O)O)CCCC1C(=O)O` (stereo not given), the hERG blockade is 0.951%. In the case of `CN(CCC(=O)O)S(=O)(=O)c1ccccc1` it was -22% (active); in that of `c1ccc(B2OCC(C3OB(c4ccccc4)OC4COB(c5ccccc5)OC43)O2)cc1` (stereo not given), 2.69%.

With `COc1ccc(Cc2ccccc2C(=O)O)c2ccccc12`, the hERG blockade is -3.19%.

Regarding `CSC(CC(=O)O)C(=O)O` (stereo not given), the hERG blockade is -18%. As for `C=CCNS(=O)(=O)c1ncnc2nc[nH]c12`, the hERG blockade was -2.53%. In the case of `COc1ccc2c3c([nH]c2c1)C1CC2C(CC(O)C(OC)C2C(=O)O)CN1CC3` (stereo not given) it was 5.28%; in that of `NC(CCc1ccccc1)(C(=O)O)c1ccccc1` (stereo not given), -9.5%; in that of `COc1ccc(-c2csc3c2-n2cccc2C3=O)cc1`, 22.6% (active).

As to `C[N+](C)(C)CCN[N+]1(C)CCCc2ccccc21` (stereo not given), the hERG blockade was 13.2%. Then `COc1ccc2cc1Oc1ccc(cc1)CC1c3cc(c(OC)cc3CCN1C)Oc1c(OC)c(OC)cc3c1C(C2)N(C)CC3` (stereo not given), with 70.1% (active); and `NC(=O)CS(=O)CC(N)C(=O)O` (stereo not given), with 5.23%; and `Cc1nc(CN2CCCCC2)c(O)c(=O)[nH]1`, with -28.2% (active). In the case of `NC1(C(=O)OCc2ccccc2)CCCC1` it was 15.7%; in that of `CC12CCC(=O)C=C1CCC1C2CCC2(C)C(C(=O)COS(=O)(=O)c3ccc(Br)cc3)CCC12` (stereo not given), 17%. For `c1ccc(CN2COc3c(ccc4c5c(ccc34)CN(Cc3ccccc3)CO5)C2)cc1`, the hERG blockade was -6.83%. In the case of `CC(C(=O)O)C(=Cc1ccc2c(c1)OCO2)C(=O)O` (stereo not given) it was 0.849%. As for `CN(C)CCCSc1nc2ccccc2[nH]1`, the hERG blockade was -13.7%. Then `NC(Cc1ccccc1)(C(=O)O)C(=O)O`, with -3.15%; and `CC1=C(CCC(C)CO)OC2CC3C4CCC5CC(O)CCC5(C)C4CC(=O)C3(C)C12` (stereo not given), with -6.35%; and `Cc1c(S(=O)(=O)O)ccc(N=Nc2c(O)c(C(=O)O)cc3ccccc23)c1Cl`, with 2.42%. In the case of `O=S(=O)(c1ccc2ccccc2c1)N1CCN(S(=O)(=O)c2ccc3ccccc3c2)CC1` it was -1.84%. In the case of `Nc1nc(SCCc2ccccc2)c2[nH]cnc2n1` it was -0.569%; in that of `Nc1nccc(Nc2ccc(S(N)(=O)=O)cc2)n1`, 20.2% (active).

For `CN1CCc2ccccc2C1Cc1ccccc1NC(=O)c1sc2ccccc2c1Cl` (stereo not given), the hERG blockade was 23.1% (active). For the compound `CCN(CC)CCN1C(=O)c2cccc3cc(N)cc(c23)C1=O`, the hERG blockade was -2.82%. With `NS(=O)(=O)c1cc(C(=O)O)c(Cl)c([N+](=O)[O-])c1Cl`, the hERG blockade was -6.38%. In the case of `OCC(O)C(O)C(O)C(O)c1nc2ccc(Cl)cc2[nH]1` (stereo not given) it was 3.95%; in that of `O=C(Cn1ccc(=O)[nH]c1=O)Nc1ccc(C(=O)O)c(O)c1`, -7.44%; in that of `O=C(O)c1cccc2cccc(-c3cccc4cccc(C(=O)O)c34)c12`, -6.19%. Take `CCC1CC(=O)N(SCC(N)C(=O)O)C1=O` (stereo not given): the hERG blockade is -6%. Then `O=C1c2ccccc2-c2cc([N+](=O)[O-])c([N+](=O)[O-])cc21`, with 77.8% (active); and `O=C(O)C1CC2(C1)CC(C(=O)O)C2` (stereo not given), with -11.8%. For the compound `Nc1cccc2nsnc12`, the hERG blockade was -4.23%. In the case of `c1ccc(-c2nnn(CCN3CCCCC3)n2)cc1` it was -7.12%.

Source of the values: PubChem BioAssay AID376 (PDSP, 2006).
